# From PubChem BioAssay (NCI)
# Compounds without any hit were thinned out: in the full panel of roughly 83,000, 20% have a hit.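 The endpoint reported here, percent growth, reads 100 for growth as untreated, 0 for no net growth and -100 for all cells dead.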 Values without a mark were called inactive. Calls of active or inactive are those of the source. How the source made its calls: active means growth percent below 10; inactive means the rest.
# How the values were obtained:
# Assay in all cases: NCI-60 one-dose screen, 48 h (100 = growth as untreated, 0 = no growth, -100 = all killed)
# Conditions in all cases: 10 µM unless noted
# EKVX NSCLC = test system: EKVX NSCLC
# SN12C renal = test system: SN12C renal
# UO-31 renal = test system: UO-31 renal
# TK-10 renal = test system: TK-10 renal
# ACHN renal = test system: ACHN renal
# CAKI-1 renal = test system: CAKI-1 renal
# A498 renal = test system: A498 renal
# CCRF-CEM leukemia = test system: CCRF-CEM leukemia
# MOLT-4 leukemia = test system: MOLT-4 leukemia
Structure (SMILES),growth (EKVX NSCLC),growth (SN12C renal),growth (UO-31 renal),growth (TK-10 renal),growth (ACHN renal),growth (CAKI-1 renal),growth (A498 renal),growth (CCRF-CEM leukemia),growth (MOLT-4 leukemia)
O=C1Nc2ccccc2C12Nc1cc(Cl)ccc1S2 (stereo unspecified),74%,94.7%,69.6%,141%,99.6%,70.7%,107%,,
Cc1cc(C)c(OC(=O)CSc2nc3ccccc3c(=O)n2CCc2ccccc2)cc1C,64.4%,91.8%,63.6%,124%,92%,72.6%,94.5%,,
Cc1c(C(N)=O)sc2c1C(=O)N(Cc1ccccc1)C1=NN=C(c3ccc(Cl)cc3)CN12,62.7%,61.5%,26.3%,59.4%,21.9%,18.6%,105%,,
COc1ccc2c(c1)nc(N)c1c3ccccc3cn21,72.7%,89.6%,59%,125%,81.1%,68.5%,75.2%,,
Cc1nn(-c2ccc(Cl)cc2)c2nc3c(nc12)C(=O)c1ccccc1-3,49.6%,78.8%,110%,94.1%,65.1%,82.9%,-3.2% (active),,
O=C1c2ccccc2-c2c1nc1ccccc1[n+]2[O-],118%,100%,83.3%,116%,91.4%,98.2%,103%,102%,
O=C(CCc1nnc2sc(Cc3ccccc3Cl)nn12)c1nc2ccccc2[nH]1,91.7%,91.8%,63%,144%,84.7%,89%,92.3%,96.1%,
CCCCCCCC/C=C/CCCCCCCC1=NC(C)(C)CN1CC(C)O (stereo unspecified),71.2%,54.9%,-73.9% (active),82.8%,28%,62%,76.9%,-37.9% (active),
Clc1ccc(-c2nc(-c3cccs3)no2)c(Cl)c1,72.6%,101%,70.9%,71.4%,99.8%,82%,111%,86%,
Cc1c(C(N)=O)sc2c1c(=O)n(Cc1ccccc1)c1nnc(SCC(=O)Nc3ccc(Cl)cc3)n21,50.2%,50.8%,75.5%,-22.9% (active),32.7%,77%,40.1%,,
c1ccc(-c2nn[nH]n2)c(-c2ccc(CN3CCN(c4nsc5ccccc45)CC3)cc2)c1,106%,92.6%,103%,103%,98.7%,84%,85.1%,,
Nc1ncc(-c2cnn(C3CCNCC3)c2)cc1-c1nc2cc(Cl)ccc2o1,-27.6% (active),-100% (active),-100% (active),-94.1% (active),-96.8% (active),-76.9% (active),-99.9% (active),-100% (active),-91.8% (active)
CCSc1nnc2n(Cc3ccccc3)c(=O)c3c(C)c(C(N)=O)sc3n12,99%,103%,67%,111%,93.7%,85.8%,84.2%,,
COC(=O)[C@]1(C(C)C)N[C@H](c2cn(-c3ccccc3)nc2-c2ccccc2)[C@@H]2C(=O)N(c3ccc(Cl)cc3)C(=O)[C@@H]21,102%,97.3%,59.5%,113%,93.9%,77.5%,107%,,
Cc1nn(-c2ccccc2)c2nc(Cl)c(/C=C/C(=O)c3ccccc3)c(-c3ccccc3)c12,107%,102%,82.4%,121%,104%,97.8%,112%,,
O=C(CCc1nnc2sc(-c3ccc(Cl)cc3Cl)nn12)c1nc2ccccc2[nH]1,-29.7% (active),-36.7% (active),-72.6% (active),-83.2% (active),-89.7% (active),-54.2% (active),-74.9% (active),10.9%,1.48% (active)
CC[N+](C)(CC)CCCC(C)Nc1ccnc2cc(Cl)ccc12 (stereo unspecified),109%,109%,91.4%,124%,114%,102%,100%,103%,

Structure (SMILES),growth (EKVX NSCLC),growth (SN12C renal),growth (UO-31 renal),growth (TK-10 renal),growth (ACHN renal),growth (CAKI-1 renal),growth (A498 renal),growth (CCRF-CEM leukemia),growth (MOLT-4 leukemia)
COc1ccc(C(=O)/C=C/c2c(Cl)nc3c(c(C)nn3-c3ccccc3)c2-c2ccc(Br)cc2)cc1,109%,99.4%,88.1%,106%,101%,100%,112%,,
Cc1nn(-c2ccc(Br)cc2)c2nc3c(nc12)C(=O)C(=O)c1ccccc1-3,80%,95.5%,63.7%,140%,93.1%,94.9%,106%,,
O=C1c2nsnc2C(=O)c2c(F)c(F)c(F)c(F)c21,-13.9% (active),-94.8% (active),-86.9% (active),-98.9% (active),-97.3% (active),-75.9% (active),10.1%,6.36% (active),-26.6% (active)
Nc1c2ccccc2nc2ccccc12 (tested in a mixture with another compound),22.6%,20.1%,14.9%,15.5%,8.26% (active),20.2%,0.179% (active),26.2%,
Cc1c(C(N)=O)sc2c1c(=O)n(Cc1ccccc1)c1nnc(S(=O)(=O)CC(=O)Nc3ccc(Cl)cc3)n21,43.6%,56%,87%,18%,10.1%,68.2%,22.6%,,
Cc1nn(-c2ccccc2)c2ncc3c(c12)C(=O)N(Cc1ccccc1)C3=O,37.3%,23.7%,-30.5% (active),-26% (active),-21.7% (active),-0.521% (active),-10.2% (active),,
Cc1nn(-c2ccccc2)c2nc3c(nc12)C(=O)CCC3,93.8%,90.1%,66.4%,104%,95.5%,101%,81.7%,,
CCOC(=O)c1c2c(c(C)n1Cc1ccc(OC)cc1)-c1nc(N)ncc1CC2,98.8%,95.3%,90%,130%,106%,101%,111%,126%,93.6%
CN1C(=O)C(=Cc2cn(Cc3ccccc3)c3ccc(Br)cc23)C(=O)N(C)C1=O,108%,96.6%,90.1%,58.3%,96.3%,97.1%,-91.3% (active),101%,87.6%
COC(=O)[C@]1(CCSC)N[C@H](c2cn(-c3ccccc3)nc2C)[C@@H]2C(=O)N(c3ccc(C)cc3)C(=O)[C@@H]21,106%,101%,77.5%,104%,90.7%,93.9%,77.2%,,
Cc1nn(-c2ccccc2)c(Cl)c1C(CC(=O)c1ccc(Cl)cc1)CC(=O)c1ccc(Cl)cc1,94.8%,85.2%,76.7%,104%,88.4%,76.4%,66.9%,,
CCC(C)CC(CC)NCCN1CCN(C(CC)CC(C)CC)C1=S (stereo unspecified),23%,36.9%,41.4%,58.5%,52.4%,59.6%,61.9%,24.3%,38.5%
O=C1Cc2cc(CCn3cncn3)c(Cl)cc2N1,29.5%,55.8%,66%,122%,74.6%,60%,47.1%,,
Cc1ccc(NC(=O)CSc2nnc3n(Cc4ccccc4)c(=O)c4c(C)c(C(N)=O)sc4n23)cc1,91.7%,58.5%,81.9%,-24.4% (active),75.6%,91.7%,6.08% (active),,
Cc1nn(-c2ccc(Cl)cc2)c2nc3c(nc12)C(=O)C(=O)c1ccccc1-3,64%,78.7%,59.8%,144%,81.2%,69.8%,59.4%,,
CC(c1ccccn1)C(C)(O)C(C)c1ccccn1 (stereo unspecified),95.3%,103%,90.2%,99.6%,103%,104%,105%,114%,65.1%
